# Measured values from the supplement of paper PMC3334620.
# The full ranking holds about 33,000 sequences; the median of “E-score (-0.5 to 0.5)” is about -0.016, and the highest 2% start at about 0.32. What follows is part of a selection rich in the highest values, with near analogues and random picks from the rest.
# Target: T1, Stp1 (UniProt B3LFK1)
# T1 sequence: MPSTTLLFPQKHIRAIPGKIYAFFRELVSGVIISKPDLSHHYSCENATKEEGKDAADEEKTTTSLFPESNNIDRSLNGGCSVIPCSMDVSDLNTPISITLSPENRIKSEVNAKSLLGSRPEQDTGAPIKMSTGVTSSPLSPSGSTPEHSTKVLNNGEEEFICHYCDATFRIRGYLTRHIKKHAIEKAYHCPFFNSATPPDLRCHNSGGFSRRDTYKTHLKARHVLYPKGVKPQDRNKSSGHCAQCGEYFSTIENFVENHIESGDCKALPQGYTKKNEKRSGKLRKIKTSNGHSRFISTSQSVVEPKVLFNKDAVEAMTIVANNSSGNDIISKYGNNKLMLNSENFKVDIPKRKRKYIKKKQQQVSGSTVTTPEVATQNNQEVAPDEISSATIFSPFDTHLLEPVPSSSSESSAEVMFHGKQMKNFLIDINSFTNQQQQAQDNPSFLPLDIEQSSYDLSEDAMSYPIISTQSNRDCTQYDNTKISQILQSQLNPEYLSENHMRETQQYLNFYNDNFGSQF
# Experiment: PBM E-score (8-mer binding enrichment) (E-score (-0.5 to 0.5)); higher = stronger / more preferred TF binding
# Conditions: protein concentration: 200 nM; construct: GST-full length
# In short: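 Universal all-10-mer Agilent arrays, fresh or stripped once, were converted to double-stranded form by primer extension. GST-tagged yeast transcription factors from PURExpress in vitro transcription/translation, full-length or DNA-binding domain only, were applied at about 100-200 nM and detected with fluorescent anti-GST. After masliner normalisation, the Universal PBM Analysis Suite scored each ungapped eight-base word together with its reverse complement by E-score.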
row,Sequence,PBM E-score
1,CCCGTATA,0.12
2,GCTGGGTA,-0.175
3,CAGCGCTA,0.0165
4,CGCGGCCC,0.349
5,CGGCTTCA,0.368
6,GCGCCTTA,0.399
7,ACTCCCAG,-0.264
8,GCCGAACA,0.114
9,GTCGGCAA,0.0611
10,GACGGCGA,0.4
11,ATCGTTTC,-0.0261
12,GGATGCCC,-0.245
13,CCCGTCTA,-0.0264
14,TAGCTGAA,-0.0818
15,ACGTGTCA,-0.0154
16,ACCGTGCC,0.313
17,TGCCGTAA,0.34
18,ATATGGGC,-0.0537
19,CCTAAAGC,0.00183
20,TACGTAAA,0.189
21,ATGAGAAT,0.146
22,ACTCTCAG,0.0178

row,Sequence,PBM E-score
1,ACTACGGG,-0.222
2,ATCACGGG,0.00016
3,CCCTCAGG,-0.224
4,AAAGAAAT,0.128
5,GGTGGCTA,0.0168
6,ATTTCCGG,-0.0307
7,CGCCGTTC,0.464
8,CCGGCATA,-0.183
9,AAGGCGCA,0.316
10,AAATGTCC,-0.229
11,ACGCCTTG,0.348
12,GACCGAGC,-0.228
13,GGCACTAA,0.392
14,CAGGGGGG,-0.469
15,ATCTTTAG,0.0678
16,AAGAACCA,-0.0227
17,CGCCTCGA,0.205
18,CCGTACGC,0.327
19,CACGGCCC,0.337
20,GGTATCCA,0.0649
21,CCATCCAA,0.0222
22,ATGTTTCG,0.147

row,Sequence,PBM E-score
1,CGATGCCA,0.105
2,TGACCGCA,0.025
3,ATGGCATC,0.186
4,AGTTCATG,0.0464
5,AGGGACAT,0.0229
6,CCAGCGAA,-0.209
7,CCCCCTAG,-0.354
8,CCATGAGA,-0.118
9,ATATTCGG,0.0873
10,AGGCTCTC,-0.137
11,AAGTCAGC,0.0691
12,CCACGCCG,0.34
13,ATCGGCAG,-0.00845
14,CGCCCGTA,-0.183
15,AGGCTCCA,-0.0273
16,CGAGGCAC,0.384
17,ACGGCAAC,0.455
18,GCTGCCAC,0.0537
19,GGACGGCC,0.16
20,CGTAGGAA,-0.0469
21,GGCCGTAA,0.192
22,CAGCGGGA,-0.174

row,Sequence,PBM E-score
1,TGGCGAAA,0.088
2,AAAACATG,-0.00948
3,TAGTGCAA,0.0577
4,GACGGCAC,0.453
5,CGCCGTAA,0.418
6,GAATCTCC,-0.122
7,AGTCGCCC,-0.174
8,TAACGGCA,0.31
9,ATGCTATC,-0.218
10,ACAAAAGT,0.0775
11,CTGCTTCA,-0.155
12,CACATCGG,-0.152
13,AAACTGCG,-0.0893
14,AGCCAAAG,-0.00729
15,CTCCCTGC,-0.293
16,CCGCGCGA,0.314
17,TCGGCCCA,-0.116
18,CTTAGCCA,0.13
19,CAGTCTCC,-0.209
20,ACGGCATC,0.48
21,AAAAGCCT,-0.0406
22,GCGGCGGA,0.358

row,Sequence,PBM E-score
1,GGGCGGTA,-0.128
2,AGACGGAA,0.106
3,ACACCTTA,0.0262
4,TACGGCGA,0.473
5,AAATGCCT,0.285
6,CAACCTTG,0.0792
7,ACGCCGTC,0.41
8,TGGTTACA,-0.0623
9,ATAAGCCG,0.0578
10,ATTGAGGA,-0.0544
11,CGCGCTAA,0.227
12,ACCGCACC,0.0883
13,CACGGGCA,0.231
14,CGATAATC,-0.128
15,ACCGCCGT,0.449
16,GCCGTGCA,0.478
17,GGAATTGA,0.0238
18,ACGCCTTA,0.294
19,GAAGGGCA,0.231
20,CACGGCAA,0.469
21,CCGGCGAG,0.0395
